The values below come from PubChem BioAssay (NCI).

This is part of a sample that, as a whole, favours compounds with a hit. Of some 83,000 tested, about 20% had one in any assay.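 48-hour exposure, single concentration, 96-well plates; percent growth endpoint where 0 means no net growth. Active: below 10.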 Values without a mark were called inactive. Calls of active or inactive are those of the source.

Some test systems named below: SK-MEL-2 melanoma; EKVX NSCLC; SN12C renal; UO-31 renal; TK-10 renal; ACHN renal; CAKI-1 renal; A498 renal; CCRF-CEM leukemia; MOLT-4 leukemia.
Assay in all cases: NCI-60 one-dose screen, 48 h (100 = growth as untreated, 0 = no growth, -100 = all killed)
Conditions in all cases: 10 µM unless noted

In the case of `CN(CCC#N)c1ccc(/C=C2\NC(=O)NC2=O)cc1`, the growth with SK-MEL-2 melanoma was 100%; in the test with EKVX NSCLC, 79.3%; in the test with SN12C renal, 98.6%; with UO-31 renal, 84.4%; in the test on TK-10 renal, 93.5%; with ACHN renal, 97.9%. The growth in the test on CAKI-1 renal was 82.8%; in the test with A498 renal, 89.3%; with CCRF-CEM leukemia, 107%; with MOLT-4 leukemia, 92%.
For the compound `COc1cc(-c2nc3ccc(C)cc3[nH]2)ccc1OCC(=O)N=Nc1c(O)[nH]c2ccc(Cl)cc12`, the growth is 13% with SK-MEL-2 melanoma; 50.7% in the test with EKVX NSCLC; -56.4% (active) in the test on SN12C renal; 86.3% in the test with UO-31 renal; 23.4% with TK-10 renal; 31.4% in the test on ACHN renal. Also, the growth in the test on CAKI-1 renal was -61.8% (active); with A498 renal, 82.2%; in the test on CCRF-CEM leukemia it was -39.1% (active); in the test with MOLT-4 leukemia, -17.9% (active).
Turning to `CN1CCN(Cc2cc(NC(=O)c3cccc(C#Cc4cccc5[nH]nc(N)c45)c3)cc(C(F)(F)F)c2)CC1`, the growth is 17.8% in the test on SK-MEL-2 melanoma; 46% in the test with EKVX NSCLC; 19.3% with SN12C renal; -17% (active) in the test with UO-31 renal; 61.4% in the test with TK-10 renal; 4.75% (active) in the test on ACHN renal. Moreover, the growth was 70.8% in the test on CAKI-1 renal, 42.6% with A498 renal, -8.44% (active) in the test with CCRF-CEM leukemia and -35.2% (active) in the test with MOLT-4 leukemia.
With `O=C(CN1CCN(c2cc3c(cc2F)c(=O)c(C(=O)O)cn3C2CC2)CC1)N/N=C/c1ccncc1`, the growth is 105% in the test on SK-MEL-2 melanoma; 98.3% in the test with EKVX NSCLC; 106% in the test with SN12C renal; 90.6% with UO-31 renal; 91.6% in the test on TK-10 renal; 99.6% in the test on ACHN renal. The growth is 93.8% with CAKI-1 renal, 96.4% with A498 renal, 94% with CCRF-CEM leukemia and 101% in the test on MOLT-4 leukemia.
For `CC(/C=C1\SC(=S)N(CC(=O)NC(Cc2c[nH]c3ccccc23)C(=O)O)C1=O)=C\c1ccccc1` (stereo not given), the growth in the test on SK-MEL-2 melanoma is 110%; in the test with EKVX NSCLC, 98.5%; in the test on SN12C renal, 95%; in the test on UO-31 renal, 63.9%; in the test on TK-10 renal it was 122%; in the test with ACHN renal, 96.5%. The growth in the test with CAKI-1 renal was 87%; in the test on A498 renal it was 107%; in the test on CCRF-CEM leukemia it was 104%; in the test with MOLT-4 leukemia, 104%.
As to `Cc1cc(C)c(-c2c(O)c(Br)c(-c3c(C)cc(C)c(Br)c3C)c(O)c2Br)c(C)c1Br`, the growth with SK-MEL-2 melanoma was -22.3% (active); in the test with EKVX NSCLC, 19.2%; in the test with SN12C renal, 37.2%; in the test with UO-31 renal, -29.9% (active); in the test on TK-10 renal, 12%; in the test with ACHN renal, 14.1%. Further, the growth in the test on CAKI-1 renal was 5.75% (active); in the test with A498 renal, 64.7%; in the test on CCRF-CEM leukemia, 35.6%; in the test with MOLT-4 leukemia it was 28.9%.
`C=CCCC(=O)N1C=CC(=O)[C@H](O)[C@@H]1/C=C/c1ccccc1`: the growth is 77.7% [100 µM] in the test on SK-MEL-2 melanoma; 37.4% [100 µM] with EKVX NSCLC; 42% [100 µM] with SN12C renal; 29% [100 µM] in the test with UO-31 renal; 54.9% [100 µM] in the test on TK-10 renal; 28.1% [100 µM] with ACHN renal. In addition, the growth with CAKI-1 renal is 15.7% [100 µM]; in the test on A498 renal, 83.4% [100 µM]; in the test on CCRF-CEM leukemia, 27.7% [100 µM]; in the test with MOLT-4 leukemia, 36.5% [100 µM].
Turning to `COc1ccc2nc(SCC(=O)Nc3ccccc3C)[nH]c2c1`, the growth with SK-MEL-2 melanoma is 101%; in the test with EKVX NSCLC it was 88.4%; in the test on SN12C renal, 95.2%; in the test with UO-31 renal it was 74.3%; with TK-10 renal, 105%; in the test with ACHN renal, 94.4%. Also, the growth in the test with CAKI-1 renal is 88%; in the test with A498 renal, -41.9% (active); in the test on CCRF-CEM leukemia, 87.5%; with MOLT-4 leukemia, 88.8%.
For the compound `O=C(CCC(=O)c1nc2ncccc2[nH]1)NN1C(=O)CSC1c1ccc(Cl)cc1` (stereo not given), the growth in the test on SK-MEL-2 melanoma is 106%; with EKVX NSCLC, 100%; in the test on SN12C renal, 97%; in the test with UO-31 renal, 70.7%; in the test with TK-10 renal, 126%; in the test with ACHN renal, 97.4%. Also, the growth is 84.2% with CAKI-1 renal, 111% with A498 renal, 83.8% in the test with CCRF-CEM leukemia and 106% in the test with MOLT-4 leukemia.
In the case of `O=C1CCCc2nc3sc4c(=O)n(-c5ccccc5Cl)nnc4c3cc21`, the growth is 95.2% in the test with SK-MEL-2 melanoma; 91.7% with EKVX NSCLC; 90.4% with SN12C renal; 92.4% in the test on UO-31 renal; 95% in the test on TK-10 renal; 107% with ACHN renal. The growth was 97.6% in the test on CAKI-1 renal, 95.5% in the test on A498 renal, 85.1% in the test on CCRF-CEM leukemia and 98.2% in the test on MOLT-4 leukemia.
Consider `COc1ccc(C2C(C#N)=C(N)Oc3c2sc2c(Br)cccc32)cc1` (stereo not given), for which the growth with SK-MEL-2 melanoma was 10.9%; in the test on EKVX NSCLC it was 46.2%; in the test with SN12C renal, 37.3%; in the test on UO-31 renal, 35.9%; in the test with TK-10 renal it was 50.2%; in the test with ACHN renal, 54%. Further, the growth in the test with CAKI-1 renal was 35.9%; in the test with A498 renal, 27%; in the test with CCRF-CEM leukemia it was 12.5%; in the test with MOLT-4 leukemia, 12.1%.
Regarding `COc1cc(-c2cc(-c3ccc(Nc4ncnc5cc(Cl)ccc45)cc3)nc(N3CCN(C)CC3)n2)cc(OC)c1OC`, the growth in the test on SK-MEL-2 melanoma was 93.4%; in the test with EKVX NSCLC, 102%; in the test with SN12C renal, 88.6%; in the test on UO-31 renal, 23.4%; in the test on TK-10 renal it was 136%; in the test with ACHN renal it was 75.4%. Moreover, the growth in the test with CAKI-1 renal is 91%; in the test with A498 renal, 102%; in the test with CCRF-CEM leukemia, 52.5%; in the test with MOLT-4 leukemia, 58.1%.
